# Compound activity from PubChem.
# A selection: hits, their analogues and other compounds. The true share with any hit is near 2.5%.
# Env fusion inh – HIV envelope-mediated fusion inhibition; 360,000 tested, 1.1% active; inhibition, % at 12.3 µM; AID 651610; HeLa-JRFL Env/CEM21 cell fusion, luciferase;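 active = mean replicate inhibition score of at least 50 and every replicate individually at or above 50; inconclusive = only one of the two criteria met; inactive = mean below 50 and not all replicates reaching 50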
# PAX8 inh HTS – lowers PAX8-driven luciferase in RMG-I cells | RMG-I TPO-luciferase reporter, SteadyGlo, 24 h | inhibition, % at 12.6 µM | 360,000 tested, 1.2% active;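 active = mean replicate inhibition at least 60% with every replicate also reaching 60%; inconclusive = only one of the two criteria is met; inactive = mean below 60% and not all replicates reaching 60%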;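 also: luciferase light reporting Pax8 driven TPO promoter activity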
# EWS-Fli block – inhibitors of EWS/Fli oncoprotein transcriptional activity | A673 NR0B1-luciferase reporter, viability-normalised | inhibition, % at 12.6 µM | 350,000 tested, 0.67% active | AID 651661;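 active = mean inhibition of at least 50% after viability correction, with every replicate also passing that limit; inconclusive = mean reaches 50% but only one of two replicates passes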;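 also: firefly luciferase signal divided by Alamar Blue viability fluorescence both relative to DMSO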
# GAA850 FXN act – increases GAA850 frataxin promoter reporter activity | HEK293 lucGAA850 FXN promoter luciferase reporter, 24 h; percent of 10 µM SAHA response | activation, % at 6 µM | 360,000 tested, 0.56% active;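 active = activation above the average of all compounds screened plus 3 SD, cutoff fixed separately per campaign, cut at about 7.5% in these data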
# CFTR F508del cor – CFTR F508del correction in bronchial cells; CFBE cells, YFP halide quenching; stimulated with forskolin plus potentiator P3; % fluorescence drop versus neutral controls; activity (quench increase), % at 7.58 µM; 350,000 tested, 0.36% active;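 active = mean added fluorescence quench of at least 8% versus neutral control, with both replicates also reaching 8%; inconclusive = only one of the mean or replicate conditions met; inactive = mean below 8% and not both replicates reaching 8%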;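 also: cells transiently co-express mutant CFTR-F508del with the halide-sensitive YFP; corrector assay measuring rescue of mutant channel to the surface after 24 h compound exposure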
# A number is an active result; – = inactive; ? = inconclusive; · = no result given; [ ] = another dose, or the depositor's remark.
SMILES,Env fusion inh,PAX8 inh HTS,EWS-Fli block,GAA850 FXN act,CFTR F508del cor
CC(C)CC#Cc1ccc([C@H]2[C@@H](CO)N3C(=O)CN(C(=O)c4cnccn4)C[C@@H]23)cc1,·,·,–,·,–
CN1C(=O)c2cc(NC(=O)c3cccs3)ccc2OC[C@@H]2O[C@H](CC(=O)NCC3CC3)CC[C@H]21,–,–,–,·,–
Fc1cc2[nH]c(=S)[nH]c2cc1Cl,57,–,–,–,–
CCOC(=O)[C@@H]1[C@H]2COc3ccc(Br)cc3[C@@H]2N2C(=O)N(c3ccccc3)C(=O)[C@@]12C,87,–,–,–,–
COc1ccc(N(CC(=O)NCCSC2CCCCC2)S(=O)(=O)c2ccc(C)cc2)cc1,–,·,–,–,–
C[C@H]1CN([C@@H](C)CO)C(=O)Cc2cc(N(C)C)ccc2O[C@H]1CN(C)C(=O)Nc1ccc(F)cc1,·,·,–,·,–
C[C@@H]1CN([C@@H](C)CO)C(=O)c2cc(C#Cc3cccc(F)c3)cnc2O[C@@H]1CN(C)C(=O)C1CCC1,–,–,–,·,–
COc1ccc(-c2ccc3c(c2)[C@H]2[C@H](CCN2S(=O)(=O)c2ccc(OC)cc2)[C@H](CO)N3C)cc1,·,95,–,·,?
CC1=CC(C)(C)N(C(=O)CCl)c2cc(C)ccc21,–,–,68.4,–,–
COc1ccc(S(=O)(=O)Nc2ccc3c(c2)CC(=O)N([C@@H](C)CO)C[C@H](C)[C@@H](CN(C)C(=O)Nc2ccc4c(c2)OCO4)O3)cc1,–,–,–,·,–
C/C=C/c1ccc2c(c1)O[C@@H](CN(C)C(=O)c1cccc(F)c1)[C@@H](C)CN([C@H](C)CO)S2(=O)=O,–,·,–,·,–
O=C(Nc1cccc(-c2csc(Nc3ccc(Cl)cc3)n2)c1)c1cc([N+](=O)[O-])cc(C(F)(F)F)c1,–,78.7,–,–,–
COc1ccc(NC(C)=O)c(C)c1,–,–,–,–,–
O=C(Nc1ccccc1)N1C[C@H]2[C@@H](c3ccccc31)[C@H](CO)N2C(=O)c1ccccn1,·,–,–,·,11
COc1cc(CC(=O)NCc2ccc3c(c2)OCO3)cc(OC)c1OC,–,–,·,–,·
CC(=O)n1cc(N(C(=O)CCl)c2ccc(Cl)cc2)c2ccccc21,·,·,·,–,·
COc1ccc2c3c([nH]c2c1)[C@H](CO)N(C(=O)C1CCCC1)CC31CCN(Cc2cccc(F)c2)CC1,·,·,–,·,–
CN(C)CC(=O)N1CCCCN2[C@@H](CO)[C@@H](c3ccc(-c4cccnc4)cc3)[C@@H]2C1,·,–,–,·,–
C[C@H](CO)N1C[C@H](C)[C@H](CN(C)S(=O)(=O)c2cn(C)cn2)Oc2ccc(NC(=O)Nc3ccccc3)cc2C1=O,–,·,–,·,–
C[C@@H]1CN([C@@H](C)CO)C(=O)c2cccc(NC(=O)Nc3ccc(C(F)(F)F)cc3)c2O[C@@H]1CN(C)C(=O)NC1CCCCC1,–,–,–,·,–
Cn1nc(C(C)(C)C)cc1NC(=O)C1(C)CCN1C(=O)Cc1ccc(-c2ccccc2)cc1 (stereo not drawn),61.6,–,–,–,–
Cc1cc(Cl)cc(C)c1OCCCCCn1ccnc1,–,–,–,–,–
COc1ccc(/C=N/Nc2cc(C)nc(-n3nc(C)cc3C)n2)cc1,–,–,·,–,·
O=C(Nc1cccc(Cl)c1)Nc1cccc(C(=O)O)c1,–,–,55,–,–
O=S1(=O)N[C@H](Cc2ccccc2)COc2cccc(F)c21,57,–,–,·,–
SMILES,Env fusion inh,PAX8 inh HTS,EWS-Fli block,GAA850 FXN act,CFTR F508del cor
CC(C)Nc1nc(Nc2ccc(Cl)cc2F)c2sccc2n1,–,–,–,–,8.6
C[C@H](CO)N1C[C@H](C)[C@H](CN(C)Cc2ccccc2)OCCCC[C@H](C)Oc2ccc(NC(=O)Nc3cccc4ccccc34)cc2C1=O,113.8[16.7 µM],–,–,·,–
C[C@H](CO)N1C[C@H](C)[C@H](CN(C)Cc2ccc(C(F)(F)F)cc2)OCCCC[C@H](C)Oc2ccc(NC(=O)CCC(F)(F)F)cc2C1=O,–,77,–,·,–
CCN(CC)c1ccc(C(=C2C=CC(=[N+](CC)CC)C=C2)c2ccc(N(CC)CC)cc2)cc1,62,113,–,–,–
CC1(C(=O)Nc2ccc3c(c2)OCO3)CCN1Cc1csc2ccccc12 (stereo not drawn),63.2,–,–,–,–
Cc1c(Cl)cccc1NC(=O)N1CCCN(c2nc(-c3ccccc3)ns2)CC1,55.1,–,–,–,–
O=C(O)C[C@@H]1CC[C@H](NC(=O)Nc2ccccc2)[C@@H](CO)O1,–,–,–,·,–
COc1ccc(CNC(=O)CN(Cc2ccc(Cl)cc2)S(=O)(=O)c2ccccc2)cc1,59.4,·,·,–,·
CCOc1ccc(N(C)S(=O)(=O)c2cc(-c3cc(C)no3)ccc2C(C)C)cc1,78.6,–,–,–,–
COc1cccc(-c2nc(-c3ccccc3)no2)c1,–,–,·,–,·
O=C(C[C@H]1C=C[C@H](NC(=O)Cc2cccnc2)[C@H](CO)O1)Nc1ccc(-c2ccccc2)cc1,·,–,–,·,–
Clc1ccc(SCc2cc(N3CCOCC3)nc(-c3ccccn3)n2)cc1,–,–,–,–,8.1
C[C@@H]1CN([C@H](C)CO)S(=O)(=O)c2ccc(C#CC3CC3)cc2O[C@H]1CN(C)Cc1ccncc1,–,·,?,·,–
CCC(=O)Nc1ccc2c(c1)OC[C@@H](C)N(C(=O)NC1CCCCC1)C[C@@H](C)[C@H](OC)CN(C)C2=O,–,–,–,·,–
C[C@@H]1CN([C@@H](C)CO)C(=O)c2cc(NC(=O)Nc3ccc4c(c3)OCO4)ccc2O[C@@H](C)CCCCO[C@H]1CN(C)Cc1ccc(Cl)c(Cl)c1,66.6[16.7 µM],·,–,·,–
CCCC(=O)Nc1ccc2c(c1)C(=O)N(C)[C@@H]1CC[C@@H](CC(=O)OC)O[C@@H]1CO2,–,–,–,·,–
C[C@@H]1CCCCO[C@@H](CN(C)Cc2ccncc2)[C@@H](C)CN([C@H](C)CO)C(=O)c2cc(NC(=O)Nc3ccc(C(F)(F)F)cc3)ccc2O1,–,–,–,·,–
COc1ccc(CN(C)C[C@H]2Oc3c(NC(=O)Nc4ccc(F)cc4)cccc3C(=O)N([C@H](C)CO)C[C@@H]2C)cc1,·,–,–,·,–
CCCNC(=O)[C@H]1[C@H](CO)[C@H]2Cn3c(ccc(C4=CCCC4)c3=O)[C@@H]1N2S(C)(=O)=O,·,–,–,·,–
Clc1ccc(OCCn2cnc3ccccc32)cc1,·,·,·,–,·
CC(C)NC(=O)N(C)C[C@@H]1Oc2ccc(NC(=O)Cn3cnnn3)cc2C(=O)N([C@@H](C)CO)C[C@H]1C,–,·,–,·,–
Cc1onc(-c2ccccc2Cl)c1C(=O)N(Cc1nc(-c2ccccc2)no1)C1CCCCC1,87.9,·,·,–,·
